MEKK2mut PB1 HTS: signal of MEK5 binding to mutant human MEKK2 PB1 domain; bead flow cytometry, Alexa488-MEK5 binding to MEKK2 mutant; actives 0.35% (n = 290,000); AID 1530; percent response, % at 10 µM; in the data active = percent response above about 24%, passing the limit was not always enough
CHT allo act: allosterically activates the human high affinity choline transporter; CHT-expressing cells, membrane potential dye, choline EC20; hits give high values; LV-AA mutant CHT in HEK293 cells; actives 0.49% (n = 310,000); Q9GZV3; AID 488977; B-score at 10 µM;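 active = initial fluorescence not abnormally high and integrated response B-score, plate-corrected, over 3 SD above library mean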
Target sequence (Q9GZV3 whole entry, looked up): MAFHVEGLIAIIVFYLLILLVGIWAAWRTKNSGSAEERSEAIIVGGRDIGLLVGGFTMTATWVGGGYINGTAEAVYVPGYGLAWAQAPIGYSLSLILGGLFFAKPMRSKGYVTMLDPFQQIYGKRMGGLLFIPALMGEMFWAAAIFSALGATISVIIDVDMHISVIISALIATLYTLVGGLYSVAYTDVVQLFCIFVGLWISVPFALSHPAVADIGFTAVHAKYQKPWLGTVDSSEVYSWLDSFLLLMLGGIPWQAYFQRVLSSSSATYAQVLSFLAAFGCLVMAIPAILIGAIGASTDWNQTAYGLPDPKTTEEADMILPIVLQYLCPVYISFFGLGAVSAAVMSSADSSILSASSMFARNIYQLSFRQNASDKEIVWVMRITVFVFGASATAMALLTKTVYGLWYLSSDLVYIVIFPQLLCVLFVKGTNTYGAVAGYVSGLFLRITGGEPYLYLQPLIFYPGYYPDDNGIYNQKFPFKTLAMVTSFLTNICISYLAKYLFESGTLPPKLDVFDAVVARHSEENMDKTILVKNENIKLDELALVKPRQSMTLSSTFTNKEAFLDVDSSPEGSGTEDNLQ
SUMO Mot1 rescue: SUMOylation pathway inhibition by Mot1-301 growth rescue | S. cerevisiae Mot1-301 growth rescue, ATP luminescence, 38.5C; percent above DMSO median, 100 means doubled | AID 2716 | growth rescue, % at 18.8 µM | actives 1% (n = 320,000);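 active = every valid replicate shows activation above 250% relative to neutral control wells; inactive = the rest, any valid replicate at or below 250%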;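 also: OY570 slx delta 5 strain wells were the positive control but not used for scaling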
MEKK3 PB1 HTS: raises or lowers MEK5 binding to the human MEKK3 PB1 domain; Q99759; bead-based flow cytometry, Alexa488-MEK5 binding to MEKK3; actives lie on both sides; 0 = blocked by unlabeled MEK5, 100 = vehicle; binding response (% of control), % at 10 µM; actives 1.4% (n = 290,000);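 active = binding response more than 3 SD above or below the average of its plate-row segment, actives on both sides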;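 also: Alexa488 bead fluorescence after subtracting the streptavidin-only scavenger bead signal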
CHT inh: inhibitors of human choline transporter CHT. Q9GZV3. CHT-expressing cells, membrane potential dye, choline response; hits give low values. B-score at 10 µM. actives 0.86% (n = 310,000). AID 488975;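 active = B-score over 3 SD under the library average, and starting fluorescence ratio not unusually high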;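 also: choline stimulus applied at its EC90 after an EC20 pre-addition; B-score computed on integrated fluorescence ratio after choline addition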
MEKK2 WT-MEK5: raises or lowers MEK5 binding to wildtype human MEKK2 PB1 domain; AID 1531; binding response (% of control), % at 10 µM; bead flow cytometry, Alexa488-MEK5 binding to MEKK2 WT; actives lie on both sides; Q9Y2U5; actives 1.1% (n = 290,000); in the data active = binding response below about 67% or above about 130%
Yeast Mot1 SUMO: inhibits SUMO pathway, affecting Mot1-301 yeast growth; AID 493004; S. cerevisiae Mot1-301 galactose growth, ATP luminescence, 24 h; -100 = growth of slx-deleted rescue strain; growth activity, percent, % at 42 µM; 2,300 tested, under 10 active; shares compounds with SUMO Mot1 rescue;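 active = Signal drops as the depositor expects, and the fitted half-maximal dose is no more than ten times the top valid tested dose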;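 also: more negative values mean stronger growth rescue toward the control strain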
An asterisk follows results filed as active; i = inactive; · = no result shown; + = active, no number; [ ] = another dose, or the depositor's remark. An excerpt weighted towards active compounds, which were near 4.1% of everything screened.

SMILES	MEKK2mut PB1 HTS	CHT allo act	SUMO Mot1 rescue	MEKK3 PB1 HTS	CHT inh	MEKK2 WT-MEK5	Yeast Mot1 SUMO
CCOC(=O)Cn1c(=O)n(Cc2ccco2)c(=O)c2ccc(C(=O)NCCc3ccccc3)cc21	1	i	370*	106	i	108	0
CCOC(=O)C1CCN(C(=O)c2cccc(NS(=O)(=O)c3ccc(Br)cc3)c2)CC1	·	·	-2	·	·	·	·
CC(C)CCCN1C(N(C)C)=NC[C@@H]1C	·	i	8	·	i	·	·
COc1ccc(CCNC(=O)NCCc2c[nH]c3ccccc23)cc1OC	7	i	6	106	i	110	·
COc1ccccc1CNC(=O)CN(c1ccc(C)cc1)S(=O)(=O)c1c(C)n[nH]c1C	0	i	912*	98	i	101	-1
Cc1cccc(Nc2ccncc2S(N)(=O)=O)c1	·	i	-11	·	i	·	·
Cc1ccccc1C(=O)NNC(=S)Nc1cccc(C(F)(F)F)c1	-1	i	405*	116	i	101	0
COC(=O)Nc1ccc(S(=O)(=O)N2CCC(C(=O)N3CCCC(C)C3)CC2)cc1 (stereo not drawn)	-3	i	-21	105	i	101	·
CCOc1ccc(CCNC(=O)c2oc3c(c2C)-c2[nH]ncc2CC3)cc1OCC	5	i	0	97	i	97	·
O=C(c1cc(N2C(=O)C3C4CCC(C4)C3C2=O)ccc1Cl)N1CCN(c2ccccc2)CC1 (stereo not drawn)	-1	i	+	100	i	102	1
CN1CCN(/C=N/c2c(C#N)cnn2C)CC1	-8	i	-20	93	i	94	·
COCCNCc1ccccc1	7	i	647*	106	i	103	0
CC(=O)c1ccccc1C(=O)N1CCCC(N2CCN(Cc3ccc4c(c3)OCO4)CC2)C1 (stereo not drawn)	-4	i	360*	95	i	103	0
CCn1c(SCc2nc3ccccc3s2)nnc1-c1ccccc1	11	i	371*	101	i	100	-1
COc1ccc(N2CCN(C(=O)CNC(=O)Cc3ccc(Cl)cc3)CC2)cc1	1	i	410*	104	i	103	0
Cc1ccc(S(=O)(=O)N(C)CC(=O)O/N=C(\N)c2ccccn2)cc1	8	i	399*	95	i	97	1
CCCOc1ccc(N2C(=O)CC(N(Cc3ccco3)C(=O)CCC(=O)O)C2=O)cc1 (stereo not drawn)	-4	i	-7	101	i	97	·
Cc1nc2sc3c(c2c(=O)o1)CC(C)(C)OC3	3	i	54	103	i	103	·
CCOc1ccc(Cl)cc1S(=O)(=O)N1CCCC1	5	i	-6	106	i	105	·
C=CCn1c(=S)[nH]c2cc(C(=O)Nc3ccc(F)cc3)ccc2c1=O	0	i	-6	99	i	99	·
O=C(COc1ccc([N+](=O)[O-])cc1)Nc1ccc(C(=O)NCc2cccnc2)cc1	-6	i	481*	93	i	93	0
COc1ccc(CN(Cc2ccc(C(=O)O)cc2)C(=S)Nc2ccccc2C)cc1OC	-8	i	-1	100	i	92	·
Cc1ccccc1CNC(=O)CCNS(=O)(=O)c1ccc(OC(F)(F)F)cc1	·	·	6	·	·	·	·
Cc1ccc(S(=O)(=O)N(C)c2ccc(OC(=O)CN3C(=O)NC4(CCCC4)C3=O)cc2)cc1C	·	i	+	·	i	·	0
Cc1nc(SCc2ccccc2C#N)n[nH]1	1	i	-9	104	i	108	·
SMILES	MEKK2mut PB1 HTS	CHT allo act	SUMO Mot1 rescue	MEKK3 PB1 HTS	CHT inh	MEKK2 WT-MEK5	Yeast Mot1 SUMO
Cc1cc(C)cc(OCC(=O)Nc2ccc(N3CCN(C(=O)c4ccco4)CC3)cc2)c1	-6	i	793*	85	i	88	-1
Nc1ccnc(=O)[nH]1	·	i	654*	·	i	·	0
COc1ccc(NC(=O)/C(=C\c2ccncc2)NC(=O)c2ccccc2)cc1	0	i	-10	100	i	100	·
CC(CCc1ccccc1)NC(=O)CNC(=O)N1CC(=O)Nc2ccccc21 (stereo not drawn)	-11	i	-14	98	i	95	·
O=C(N=C1SC2CS(=O)(=O)CC2N1c1ccc(F)c(Cl)c1)C1CC1 (stereo not drawn)	-13	i	518*	96	i	92	0
CC(NC(=O)OCc1ccccc1)C(=O)N1CC(O)CC1C(=O)O (stereo not drawn)	4	·	451*	85	·	103	1[21 µM]
COC(=O)c1ccncc1C(=O)Nc1ccc(Oc2ncc(C(F)(F)F)cc2Cl)cc1	-2	i	369*	95	i	93	-1
O=C(Cc1cccs1)Nc1nnc(-c2ccncc2)s1	4	i	+	103	i	98	0
c1ccc2c(c1)[nH]c1c(N3CCN(C4CCCCC4)CC3)ncnc12	4	i	739*	104	i	103	-1
N#CC(C#N)=C1c2cc(S(N)(=O)=O)ccc2-c2ccc(S(N)(=O)=O)cc21	-5	·	·	107	·	95	·
Cc1ccc(N2CN(CCc3ccccc3)CNC2=S)cc1	-2	i	419*	95	i	94	1
CCC(C)NC(=O)c1cc(S(=O)(=O)N2CCCCC2)c[nH]1 (stereo not drawn)	0	i	3	101	i	103	·
c1cnc(-c2noc(CN3CCN(C4CCCC4)CC3)n2)cn1	-7	i	-2	106	i	88	·
CC(NC(=O)C12CC3CC(CC(O)(C3)C1)C2)c1ccccc1 (stereo not drawn)	-6	i	409*	98	i	93	-1
COn1c2c(c3c4nonc4ccc31)CCCC2	-4	i	24	89	i	89	·
COc1ccc(NC(=S)NC23CC4CC(CC(C4)C2)C3)cc1OC	5	i	5	104	i	101	·
COC(CNC(=O)c1cn(C)c2ccc(S(=O)(=O)N3CCOCC3)cc2c1=O)OC	3	i	606*	102	i	102	0
O=C(Nc1ccccn1)c1ccc(CN(c2ccccc2)S(=O)(=O)c2ccccc2)cc1	-6	i	505*	95	i	101	0
